# From PubChem BioAssay AID2315 (National Center for Advancing Translational Sciences (NCATS), 2010)
# Among all 290,000 compounds or so, about 27,000 (9.3%) were called active. Only a selection was taken, and actives are over-represented in it overall. A number with no mark means an inactive call. Rule as the data show it: active = inhibition mostly above about 28% (no sharp cut-off); inactive = mostly below about 43%.
# Assay: A qHTS for Small Molecule Inhibitors of Shiga Toxin; also: 0% is about no effect
# Conditions: Vero cells, Shiga toxin protein synthesis inhibition reporter; at 38.7 µM, hits give high values
row,Structure (SMILES),inhibition
1,CCOC(=O)c1ccc(NC2Nc3cc(C)nn3S2)cc1 (stereo not given),37.2%
2,CN(C)c1ccc(/C=C/C(=O)c2ccc(O)cc2)cc1[N+](=O)[O-],48.8% (active)
3,CCN(CC)CCCNC(=S)N(CCO)Cc1cc2cc3c(cc2[nH]c1=O)OCO3,-4.73%
4,COc1cc(OC)c(C(=O)Nc2ccc(N(C)C)cc2)cc1OC,77.9% (active)
5,c1csc(-c2nnc(COc3ncnc4sccc34)o2)c1,13.6%
6,CN(C)CCCN(C(=O)c1ccc(S(=O)(=O)N2CCCc3ccccc32)cc1)c1nc2ccc(F)cc2s1,-2.08%
7,Cc1cccc2[nH]c(CN(C)C(=O)C3CCC(=O)N(CCc4ccccc4)C3)nc12 (stereo not given),17.9%
8,FC(F)(F)C1CCCN(c2nsc3ccccc23)C1 (stereo not given),-5.61%
9,Nc1scc(-c2ccncc2)c1Cl,64.7% (active)
10,Cc1ccc(-c2csc(NC(=O)c3cnccn3)n2)cc1C,8.33%
11,Cc1ccc(SCc2c(C(=O)N/N=C/c3cccnc3)nnn2-c2nonc2N)cc1,-5.04%
12,O=C(NCc1ccccc1Cl)c1ccc2c(=O)n(CC3CCCO3)c(=S)[nH]c2c1 (stereo not given),28.6%
13,CC1=NN(c2ccccc2)C(=O)C1C(=O)c1ccc([N+](=O)[O-])cc1 (stereo not given),27.4%
14,O=C(CC1Nc2ccccc2NC1=O)Nc1ccccc1NC(=O)CC1Nc2ccccc2NC1=O (stereo not given),73.6% (active)
15,COc1ccc(C(=O)NCc2nnc(SCC(=O)NC3=NCCS3)n2C)cc1,-9.89%
16,NC(=O)Cc1ccc2sc(-c3ccccc3)nc2c1,79.9% (active)
17,Cn1cnnc1SCc1nnc(-c2ccccc2Br)o1,58.3% (active)
18,CCOC(=O)c1c(S(=O)(=O)NCC(=O)Nc2ccc(C)cc2)c(C)n(C)c1C,-5.73%
19,O=[N+]([O-])c1ccccc1/C=C/CN1CCC(O)CC1,-7.66%
20,O=Cc1ccc(Oc2cccc(C(F)(F)F)c2)nc1,12.2%

row,Structure (SMILES),inhibition
1,CC(C)NS(=O)(=O)c1ccc(OCC(=O)Nc2ccc3c(c2)OCCO3)cc1,-9.12%
2,COc1cc(CC(=O)N2CCC(n3nccc3NC(=O)C3CC3)CC2)cc(OC)c1OC,-10.9%
3,O=C(Nc1ccc(O)cc1)c1ccc(NC(=O)c2ccco2)cc1,32.1% (active)
4,O=C(Nc1ccc(Cl)cc1)c1cccc(OC(=S)N2CCOCC2)c1,18%
5,O=C1/C(=C/c2cccs2)CCC1C1CCCC1 (stereo not given),136% (active)
6,COc1ccc(C(=O)CCC(=O)Nc2cccnc2)c(OC)c1,-20.3%
7,CC1CCCN(CC(=O)Nc2cc(Cl)ccc2Oc2ccccc2)C1 (stereo not given),0.789%
8,O=C(COc1ccc2oc3c(c2c1)CCCC3)Nc1ccccn1,57.2% (active)
9,O=C(O)CCC(=O)Nc1ccc(OCC2CCCO2)cc1 (stereo not given),4.1%
10,CCc1ccccc1S(=O)(=O)Cc1ccc(C(=O)NCCc2ccccc2)o1,6.5%
11,O=C(Cn1ncc2c3ccccc3n(Cc3ccccc3)c2c1=O)NCCCN1CCOCC1,10.5%
12,Cc1nc(SCC(=O)Nc2cc(C)on2)c2c3c(sc2n1)CCCC3,21.2% (active)
13,O=S(=O)(c1ccc(Br)cc1)c1nc(-c2ccccc2)oc1N1CCOCC1,-6.09%
14,CCN(CC)CCn1cnc2c1c(=O)[nH]c(=O)n2Cc1ccccc1,-12.7%
15,O=C(CS(=O)(=O)Cc1ccccc1)NCC1CCCO1 (stereo not given),-4.38%
16,CC(=O)c1ccc(S(=O)(=O)NCc2nnnn2-c2ccccc2)cc1,-2.55%
17,COc1cccc(-c2coc3cc4oc(=O)c(CC(=O)O)c(C)c4cc23)c1,5.32%
18,Cc1nc(N2CCOCC2)nc2c1CCCC2,35.4%
19,Cc1ccc(OS(=O)(=O)c2ccc(-c3csc(C)n3)s2)c(C)c1,-11.1%
20,COc1ccc(OC)c(C(C)NC(=S)Nc2ccc(S(=O)(=O)Nc3ncccn3)cc2)c1 (stereo not given),-14%

row,Structure (SMILES),inhibition
1,Cc1cccc(-n2c(C)cc(/C=N\NC(=O)c3cccs3)c2C)c1,85.9% (active)
2,CN(C)CCNC(=O)c1[nH]nc2c1CCc1ccccc1-2,35.7%
3,Cc1ccc(S(=O)(=O)c2c[nH]c3ccc(C)cc3c2=O)cc1,-5.73%
4,Cc1nn(C)c(C)c1C(C)NC(=O)c1ccc(OC2CCN(Cc3ccccn3)CC2)cc1 (stereo not given),8.35%
5,CCOc1cc(NC(=O)Nc2ccccc2)c(OCC)cc1NC(=O)CC,-9.09%
6,COc1cccc(CNC(=O)CCC2CCCN(C(=O)c3ccc(F)c(Cl)c3)C2)c1 (stereo not given),0.606%
7,CCCOc1cccc(C(=O)NCCCNC(=O)c2cccnc2)c1,-9.24%
8,Cc1ccc(NC(=S)N2CCCC(c3ccccc3)=N2)cc1,-2.73%
9,O=[N+]([O-])c1ccccc1Nc1ccc(O)cc1,-30.1%
10,Nc1nnc(SCn2nnc3ccccc3c2=O)s1,46.5% (active)
11,Cc1ccc(OCC(=O)Nc2ccc(N3CCN(C(=O)c4ccco4)CC3)cc2)c(C)c1,-6.09%
12,CCN(C(=O)C1CCCN(c2nc(-c3ccc(OC)cc3)no2)C1)c1ccc(OC)cc1 (stereo not given),9.76%
13,COc1ccc(O[C@H]2C=C[C@@H](c3ccccc3)O[C@@H]2CO/N=C/C[C@@H]2C=C[C@H](OC(C)=O)[C@@H](COC(C)=O)O2)cc1,16.1%
14,CN(CC(=O)Nc1c(Cl)cccc1Cl)C(=O)CNC(=O)C1CCCCC1,8.74%
15,COc1ccccc1N1CCN(C(=O)c2cc3c(-c4ccc(Cl)cc4)nn(C)c3s2)CC1,19.3%
16,CC(C)c1ccc(C2C(C(=O)c3ccco3)=C(O)C(=O)N2CC2CCCO2)cc1 (stereo not given),1.66%
17,CC(=O)N1c2ccc(S(=O)(=O)N3CCC(C(=O)N4CCN(c5ccccc5)CC4)CC3)cc2CC1C (stereo not given),-2.12%
18,Cc1nc2sccn2c(=O)c1S(=O)(=O)NCCc1ccccc1,-9.77%
19,COc1ccc(C(=O)NC(=S)Nc2ccccc2N2CCN(S(C)(=O)=O)CC2)cc1OC,-2.05%
20,Cc1c(S(=O)(=O)N2CC(C)CC(C)C2)c(=O)n(C)c(=O)n1C (stereo not given),-33.2%
